This is a sample that favours compounds with a hit; in the whole collection about 19% have one here.
DT40 TDP1 CPT = DT40-hTDP1 cell growth loss with CPT. chicken DT40 Tdp1-/-;hTDP1 cells + 20 nM CPT, ATP luminescence, 48 h. Potency, µM (titrated, usually from 46.2 µM), for the others: at the top dose activity change, negative = growth inhibition, hits mostly inhibitors. 420,000 compounds, 12% hits. AID 686979; also: potency is read from the fitted curve at half-maximal effect; nearly all actives have a fitted effect of over 55% in size
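Chicken DT40 Tdp1-/- cells stably complemented with human TDP1 were seeded at 400 cells/well in medium containing 20 nM camptothecin, exposed to pin-transferred compounds, and grown at 37 °C for at least 48 hr. Viability was read as ATP luminescence.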
HT1080 IDH1KD tx = kills HT-1080 cells with IDH1 knockdown | HT-1080 IDH1 knockdown viability, ATP luminescence, 48 h | Potency, µM (titrated, usually from 46.1 µM), inactives show at the highest dose activity, negative = toxicity, actives largely listed as cytotoxic | 360,000 compounds, 2% hits;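 also: potency is read from the fitted curve at half-maximal effect; 0% = DMSO wells and -100% = cell-free medium wells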
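% activity derives from luminescence (CellTiter-Glo), normalised to DMSO and no-cell wells. HT-1080-IDH1KD cells, 750/well, had 48 h compound exposure at 37 °C.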
IL-1B inflam inh = blocks inflammasome-driven IL-1 beta release; THP-1 LPS/ATP IL-1B secretion, AlphaLISA, 16 h; active compounds read low; 360,000 compounds, 4.7% hits; activity change, % at 57.5 µM; AID 743279; in the data active = activity change below about -50%; inconclusive = mostly about -30% to -49%
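Secreted IL-1B measured by AlphaLISA bead assay after 16 h compound exposure of THP-1 cells; compounds (final up to 57.5 uM) added 1 h before LPS (250 ng/mL) and ATP (1.25 mM) stimulation; lower signal means less secretion.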
TDP1 cell noCPT = qHTS for Inhibitors of human tyrosyl-DNA phosphodiesterase 1 (TDP1): qHTS in cells in absence of CPT; DT40 Tdp1-/- hTDP1 cells, no CPT, ATP luminescence, 48 h; Potency, µM (titrated, usually from 46.2 µM), without a hit: at the highest dose activity change, negative = growth inhibition, actives largely listed as inhibitors; 420,000 compounds, 15% hits; also: potency is read from the fitted curve at half-maximal effect; nearly all actives have a fitted effect of over 55% in size
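No-CPT arm: Tdp1-/-;hTDP1 DT40 cells (400/well) plus compounds, incubated ≥48 hr at 37 °C. Readout CellTiter-Glo luminescence.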
HT1080-NT tox = kills 2HG-producing HT-1080-NT fibrosarcoma cells | Potency, µM (series often up to 46.1 µM), inactives show at the highest dose activity, negative = less viability, hits mostly cytotoxic | 360,000 compounds, 1.6% hits | HT-1080-NT fibrosarcoma viability, CellTiter-Glo ATP luminescence, 48 h | AID 686970;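 also: NT is the 2HG producing partner of a matched IDH1 knockdown line; potency is read from the fitted curve at half-maximal effect; 0% = DMSO-treated cells and -100% = media-only wells without cells; nearly all actives have a fitted effect of over 55% in size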
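HT-1080-NT; 750 cells/well; 5% FBS RPMI; 48 h compound, 37 degrees C; CellTiter-Glo luminescence; curve fitting and curve-class assignment.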
Active calls of the source: *; ? = inconclusive; / = no result shown; ! = not confirmed by another sample. Unless noted, calls follow the shape of the dose curve; as a rule, active = well fitted curve in the direction sought with a large enough effect; inconclusive = small, poorly fitted or top-dose-only effect, or another doubt; inactive = no such curve, though single readings can be large; an effect the other way counts as inactive or inconclusive. Unless noted, % is scaled to controls: 0 for no effect and ±100 for the full control effect.

SMILES	DT40 TDP1 CPT	HT1080 IDH1KD tx	IL-1B inflam inh	TDP1 cell noCPT	HT1080-NT tox
COCCCNc1nc2c(-c3ccc(C)cc3)nnn2c2ccccc12	-7.1%	0.0%	28.7	-4.7%	-7.6%
COc1ccc2[nH]c(C(=O)N3CCC(n4nccc4NC(=O)C4CC4)CC3)c(C)c2c1	-14.1%	1.3%	30.4	-2.0%	5.1%
CCC(=O)N1CCCc2cc(S(=O)(=O)N3CCC(C(=O)Nc4ccccc4CC)CC3)ccc21	25.9µM*	/	/	?	/
CCOc1ccc(CCNC(=O)c2ccc3c(c2)N(Cc2ccccc2F)C(=O)c2ccccc2S3=O)cc1OCC (stereo not given)	?	/	/	23.1µM*	/
CN(C)c1ccc(C(CNS(=O)(=O)c2ccc(F)cc2)c2c[nH]c3ccccc23)cc1 (stereo not given)	?	-29.6%	-63.6*	14.6µM*	-20.8%
Cc1ccc(NC(=O)C(C)Sc2nnc(-c3cccnc3)n2-c2ccccc2)cc1 (stereo not given)	?	?	-18.8	?	3.2%
CC1(C(=O)NCc2cccc3ccccc23)CCN1Cc1ccc(OC(F)(F)F)cc1 (stereo not given)	?	?	-29.8	?	?
Cc1ccc2nc(NCc3ccccc3Cl)c3nnnn3c2c1	?	/	/	10.3µM*	/
CC(=O)c1ccccc1NC(=O)COC(=O)c1c(C)nn(-c2ccccc2)c1C	?	-11.0%	?	14.6µM*	-3.6%
COC(=O)c1cccc(NC(=O)CSc2nnc(COc3ccc(C#N)cc3)n2-c2ccccc2)c1	-18.0%	-8.9%	4.3	?	-7.2%
COc1ccc(OCc2cc(C(=O)N3C[C@H]4CC[C@H]3C4)no2)c(Cl)c1	-3.4%	-5.3%	-13.8	-26.1%	3.9%
S=C1SCN(Cc2ccccc2)CN1Cc1ccccc1	8.41µM*	7.6%	-21.6	?	8.7%
Cc1cccc(NC(=S)NN(Cc2ccccc2)c2ccccc2)c1C	25.1µM*	-6.3%	-1.3	15.8µM*	-4.3%
O=c1[nH]c(/C=C\c2cccc(Cl)c2)nc(O)c1[N+](=O)[O-]	2.9%	-3.1%	-11.3	-22.8%	6.8%
C=C(C)CNC(=S)N/N=C/C1=CCC2CC1C2(C)C (stereo not given)	7.31µM*	7.5%	9.7	7.31µM*	3.9%
O=C(/C=C/c1ccco1)c1ccccc1O	-4.4%	0.0%	-10.0	-26.7%	-6.5%
COc1cc(C(=O)NN=Cc2ccc(N(C)C)cc2)cc(OC)c1OC	0.92µM*	2.91µM*	0.0	0.92µM*	3.66µM*
COc1ccc(C(CCN2CCCCC2)c2c(OC)cc(OC)c3c(-c4ccccc4)cc(=O)oc23)cc1 (stereo not given)	20.6µM*	-14.4%	-11.0	?	-27.5%
O=S(=O)(c1cccc(NC(=S)N2CCN(c3ccc(F)cc3)CC2)c1)C(F)F	?	-10.5%	-3.3	-66.5%	1.7%
COc1ccc(-n2c(SCC(=O)C(C)(C)C)nc3c(sc(=S)n3-c3ccccc3)c2=O)c(OC)c1	13µM*	10.2%	21.8	11.6µM*	3.9%
O=C1CCCN1CCCNc1nc(NCc2cccs2)nc2ccsc12	20.6µM*	-6.0%	-84.3*	16.4µM*	?
Cc1ccc(-n2c3nc(=O)[nH]c(=O)c-3cc3c(C)nn(-c4ccccc4)c32)cc1Cl	1.7%	/	/	-26.2%	/
Cc1ccc(C)c(S(=O)(=O)N2CCN(C(=O)CNC(=O)c3ccc4ccccc4c3)CC2)c1	?	-17.9%	-6.1	16.4µM*	-18.7%
O=C(CN1c2ccccc2Sc2ccccc21)NNC(=O)Nc1ccc(Cl)c(Cl)c1	-0.4%	?	-92.0*	-46.3%	20.6µM*
O=C(c1[nH]c(C(F)(F)F)nc1-c1ccccc1)N1CCCCC1	4.5%	5.9%	-10.7	-4.0%	9.4%
SMILES	DT40 TDP1 CPT	HT1080 IDH1KD tx	IL-1B inflam inh	TDP1 cell noCPT	HT1080-NT tox
CC(=O)c1c(COC(=O)c2ccc(C)cc2)nc2ccccc2[n+]1[O-]	0.4%	22.9%	/	0.7%	16.8%
CCOc1cc(/C=C2\C(=O)ON=C2C)ccc1OCc1ccccc1	?	?	-117.4*	14.6µM*	?
COc1ccc(N2CCN(Cc3cc(=O)oc4ccc(OC)cc34)CC2)cc1	-17.8%	/	/	-25.2%	/
CN(C)c1ccc(C(CNC(=O)c2ccc(C#N)cc2)c2c[nH]c3ccccc23)cc1 (stereo not given)	?	-26.0%	?	20.6µM*	-17.3%
CNC(=O)[C@@H]1C[C@H](NC2CCCCCCC2)CN1Cc1cccc(OC)c1OC	?	/	/	-27.7%	/
Cc1cc(N2CCOCC2)ccc1/C=C1/SC(=O)NC1=O	-24.4%	-10.7%	-14.4	?	-3.0%
COc1ccc(CCNC(=O)C(=O)NCC2OCCN2S(=O)(=O)c2ccccc2)cc1OC (stereo not given)	?	-2.4%	-24.3	-18.6%	-8.2%
Cc1ccccc1Nc1nc(N)[nH]c(=O)c1N=O	?	?	54.1	?	?
Cc1c(O)cnc2nn(-c3ccccc3)c(=N)n12	-0.7%	5.5%	-12.3	-7.1%	13.8%
CCOC(=O)c1c(NC(=O)COc2ccccc2)sc2c1CC(C)(C)NC2(C)C	?	9.1%	-3.6	16.4µM*	-0.1%
Cc1ccc(C)c(N2CCN(C(=O)c3cc4c(=O)n(Cc5ccccc5)ccc4nc3C)CC2)c1	16.4µM*	/	/	23.1µM*	/
COc1ccc(C(C(=O)NC(C)(C)C)n2c(=O)c(-c3ccccc3)nc3ccccc32)cc1 (stereo not given)	?	-6.0%	-0.8	?	0.8%
CCCC(=O)Nc1ccc2nc(SCC(=O)N3CCCC3)sc2c1	-25.7%	2.7%	7.1	?	9.0%
Cc1c(Cl)cccc1NC(=S)N1CCN(C(=O)C2CCCO2)CC1 (stereo not given)	-20.3%	22.3%	21.7	?	12.0%
O=C(CSc1nc2cc(C(=O)NC3CCCC3)ccc2c(=O)n1CC1CCCO1)c1cccc(Cl)c1 (stereo not given)	20.6µM*	/	/	23.1µM*	/
CC(=O)OC1CCC2C3CCc4cc(O)ccc4C3CCC12C (stereo not given)	?	?	30.8	?	?
COc1ccc(NC(=O)CC2C(=O)N(c3ccc(C)cc3)C(=O)N2Cc2ccc3c(c2)OCO3)cc1 (stereo not given)	-28.5%	/	/	?	/

Assay outcomes as filed in PubChem.
